LMP1 NFkB inh: inhibitors of Epstein-Barr LMP1-induced NF-kappaB reporter. AID 504558. inhibition, % at 12.5 µM. 350,000 tested, 0.69% active. LMP1-induced NF-kappaB luciferase reporter cells, luminescence; in the data active = inhibition above about 41%; inconclusive = no clear call, values can overlap the other calls;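 also: 0% = neutral control wells and 100% = reference inhibitor control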
HSP90 refold inh: blocks HSP90-mediated luciferase refolding in reticulocyte lysate | Rabbit reticulocyte lysate, luciferase refolding luminescence, 3 h | inhibition, % at 5.6 µM | 290,000 tested, 0.91% active | AID 1789;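 active = inhibition above the screen-wide mean plus 3 SD, computed separately per campaign, cut at about 16% in these data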;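 also: 0% = DMSO wells and 100% = 60 µM geldanamycin wells; inhibitors lower the luminescence because luciferase stays unfolded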
HSF1 inh: HSF1 inhibition | AID 2098 | activity change, negative = inhibition, % at 7.5 µM (by protocol) | NIH3T3-HGL HSE-luciferase, MG132-induced, luminescence 8 h; stronger effect = lower value | 300,000 tested, 0.77% active;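 active = more than half of replicate wells show activity change below -50%, luminescence cut by over half; inconclusive = some wells, but at most half, below -50%; inactive = no replicate well below -50%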;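 also: luciferase reports HSF-1 transcriptional activity via heat shock element; 0% = median of DMSO wells and -100% = zero luminescence signal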
TROY NFkB inh: inhibitors of TROY-dependent NF-kB signaling; Q293 LMP1-TROYcd NF-kB luciferase reporter, 4 h; 360,000 tested, 0.98% active; AID 1347056; inhibition, % at 10 µM;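 active = compounds whose plate-normalised and pattern-corrected inhibition of the luciferase reporter signal at the single screening dose is 50% or more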
TWEAK-Fn14 inh: blocks TWEAK-Fn14 interaction in a reporter cell assay | TWEAK-stimulated Fn14 reporter cells, luciferase luminescence, 8 h | inhibition, % at 10 µM | 360,000 tested, 2% active; in the data active = inhibition above about 50%
HSF-1 act: increases HSF-1 driven luciferase reporter signal. NIH3T3-HGL HSF-1 luciferase reporter, MG132, 8 h; 100% = twice DMSO control signal. AID 504408. 300,000 tested, 1.7% active. activation, % at 9 µM;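 active = mean replicate activation of at least 50% with a set share of replicates each reaching 50%; inconclusive = only one of those two conditions met; inactive = mean below 50% and too few replicates reaching it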;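 also: 0% = median of the neutral control wells and 100% = twice that signal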
HSP90 inh confirm: confirmation of HSP90 inhibitors; rabbit reticulocyte lysate, luciferase refolding luminescence, 3 h; 2,300 tested, 64% active; inhibition, % at 5.9 µM; shares compounds with HSP90 refold inh; in the data active = inhibition above about 18%;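 also: 0% = vehicle wells and 100% = reference inhibitor wells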
FLuc counter: counter-screen for HSP90 inhibitors: inhibitors of firefly luciferase. shares compounds with HSP90 refold inh. purified native firefly luciferase, luminescence. inhibition, % at 5.9 µM. 2,300 tested, 48% active. AID 1847;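 active = inhibition above the mean inhibition of all tested sample wells plus 3 SD, cut at about 10% in these data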;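 also: 0% = DMSO with luciferase and 100% = wells lacking luciferase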
Target sequence (P08659 whole entry, looked up): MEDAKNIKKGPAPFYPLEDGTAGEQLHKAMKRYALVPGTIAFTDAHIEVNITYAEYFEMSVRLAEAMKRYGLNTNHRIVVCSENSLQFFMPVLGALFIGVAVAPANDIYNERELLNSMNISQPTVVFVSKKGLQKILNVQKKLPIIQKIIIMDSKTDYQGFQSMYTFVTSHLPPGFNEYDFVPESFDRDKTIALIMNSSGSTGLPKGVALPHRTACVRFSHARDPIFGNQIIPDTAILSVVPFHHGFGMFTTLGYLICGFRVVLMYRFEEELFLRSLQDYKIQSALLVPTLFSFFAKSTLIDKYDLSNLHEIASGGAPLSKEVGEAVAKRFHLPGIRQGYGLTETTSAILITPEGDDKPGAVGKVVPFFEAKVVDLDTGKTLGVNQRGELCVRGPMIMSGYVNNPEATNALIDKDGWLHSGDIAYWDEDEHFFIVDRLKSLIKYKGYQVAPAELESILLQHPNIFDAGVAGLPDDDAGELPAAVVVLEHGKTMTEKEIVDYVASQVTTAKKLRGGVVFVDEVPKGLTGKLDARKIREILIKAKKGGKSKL
* marks the source's active call; other numbers are inactive results; ? = inconclusive; / = no result shown. Most compounds without a hit are left out; they make up all but 4.7% or so of the library.

SMILES	LMP1 NFkB inh	HSP90 refold inh	HSF1 inh	TROY NFkB inh	TWEAK-Fn14 inh	HSF-1 act	HSP90 inh confirm	FLuc counter
Cc1cccc(NC(=O)NCCN2CCCCC2)c1	14	25*	-11	-1	35	-2	-9	-12
CC(=O)NC(c1ccccc1)c1cc(Cl)c2cccnc2c1O (stereo not given)	35	18*	-83*	10	12	-84	15	-2
Cc1ccc(NC(=O)c2cc3ccccc3o2)cc1S(=O)(=O)N(C)C	-28	-4	/	-9	40	/	/	/
CC(C)CN(C(=O)COC(=O)c1cc2ccccc2cc1O)c1c(N)n(Cc2ccccc2)c(=O)[nH]c1=O	3	/	/	-4	3	/	/	/
Cc1nc2ccccn2c1/C(O)=C1\C(=O)C(=O)N(CCN2CCOCC2)C1c1cccs1 (stereo not given)	5	1	3	-14	12	-11	/	/
Nc1nnnn1/N=C/c1ccccc1O	2	/	-5	-8	0	12	/	/
CN1CCN(c2ccc(NC(=O)N3CCc4ccccc43)cc2)CC1	60*	72*	-85*	77*	95*	-86	71*	61*
CCO/N=C(\N)c1[nH]ncc1Br	-1	-1	-1	-1	12	6	/	/
COC(=O)CCCC[C@@H]1O[C@H](CCc2ccccc2)Cc2[nH]c(=S)[nH]c(=O)c21	/	/	/	-2	-13	/	/	/
Cc1cc2nc(-c3ccccc3)c(Cc3ccsc3)n2c(C)c1Br	/	/	/	-36	0	/	/	/
Cc1ccccc1Cn1nnc(-c2ccc(C(=O)O)cc2)n1	9	1	-4	-9	-14	-1	/	/
COc1ccc(CNC(=O)COC(=O)c2ccco2)cc1	-5	51*	-1	19	10	-14	-7	-9
Cc1ccc(-n2cc(C(=O)c3ccccc3O)cn2)cc1	78*	31*	-77*	47	83*	-79	61*	48*
O=C(CNS(=O)(=O)c1ccc(Br)s1)NCc1ccccc1	1	17*	29	-16	15	69*	-3	-5
CCOC(=O)c1sc(NC(C)=O)cc1C	-5	1	9	0	-16	38	/	/
Cc1cccc(/C=N/NC(=O)c2ccc3c(c2)OCCO3)c1O	17	32*	11	29	74*	8	59*	52*
N#Cc1c(NC(=O)c2nc3ncccn3n2)sc2c1CCCCC2	-6	65*	/	3	70*	/	78*	28*
CC(N)c1csc(Nc2nncc3ccccc23)n1 (stereo not given)	/	/	/	5	9	/	/	/
Cc1ccccc1NS(=O)(=O)c1cc(C(=O)N2CCc3ccccc3C2)ccc1C	5	0	14	25	-15	44	/	/
O=Cc1ccc(-c2ccc(C(=O)O)cc2)o1	-2	17*	-5	-3	-3	-5	10	1
Cc1cc(Br)cn2c(Cc3ccsc3)c(-c3ccc(F)cc3)nc12	/	/	/	12	29	/	/	/
CCOc1ccc(C(=O)NCCc2ccccc2)cc1	17	23*	1	52*	77*	24	66*	55*
CC1C(=O)N(Cc2cn(CCC3OCCCO3)nn2)CCS(=O)(=O)N1Cc1ccc(-c2ccc(Cl)cc2)cc1 (stereo not given)	5	/	/	33	49	/	/	/
Cc1ccc(/C=N/NC(=O)c2ccccn2)s1	17	18*	1	5	51*	34	31*	19*
Cc1ccc2nc(NC(=O)c3ccco3)sc2c1	53*	45*	-10	62*	98*	-12	83*	79*
COc1cc(OC)c(NC2=CC(=O)C(=O)c3ccccc32)cc1Cl	4	44*	11	-4	18	33	34*	-6
O=C(CN1C(=O)c2ccccc2S1(=O)=O)c1ccc2c(c1)OCCO2	81*	57*	-78*	83*	104*	-81	68*	-8
COc1ccc(-c2nc3ccccn3c2Cl)cc1	-15	24*	10	3	52*	20	47*	30*
COc1ccc(-c2oc3c(c2C#CC(C)(C)O)C(OC)CCC3)cc1 (stereo not given)	/	/	/	1	25	/	/	/
